# Source: PubChem BioAssay (EPA / NIEHS)
# Several values for one entry are separate records, joined by “and”; a condition that tells them apart may be missing. Identical values can stand only once. Records with an inconclusive call do not appear. Some structures have more than one record in an assay (separate samples or runs), and their calls can disagree. Activity calls are given as the source filed them. Rule for the calls, unless noted: active = hit-call score of the fitted dose curve at least 0.9, where 1 is the maximum; inactive = score below 0.9.
# Legend:
# [1] = BSK_BT_PBMCCytotoxicity: PBMC Cytotoxicity Assessment in the BioMAP Diversity Plus: BT Assay (AID 2284225); settings: primary human B cells with PBMC;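 note: PBMC viability measured by Alamar Blue dye reduction fluorescence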
# How it was run: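 Primary human co-culture of B cells and PBMC, pre-dosed 1 h then activated with SEB and TSST-1. Cytotoxicity is taken from Alamar Blue dye reduction, added for 6 h at the end of a 90 h incubation.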
# [2] = read-out: Secreted IgG (sIgG), gene 3500; test: BSK_BT_sIgG: BioMAP Diversity Plus: BT Assay for Secreted IgG (sIgG) Biomarker Activity (AID 2284226); settings: primary human B cells with PBMC
# How it was run: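 Human B cell/PBMC co-culture; compound exposure 24 h; sIgG by ELISA; gain-of-signal fit vs DMSO baseline.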
# [3] = BSK_BT_Bcell_Proliferation: Viability Assessment in the BioMAP Diversity Plus: BT Assay for B cell Proliferation (AID 2284227); settings: primary human B cells with PBMC
# How it was run: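 Human B cell/PBMC co-culture; test chemical added; 72 h; TCA fix (10%), 0.1% SRB stain, A560 for total protein as a proliferation read-out; positive-direction fit vs DMSO baseline.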
# [4] = read-out: Interleukin 6 (IL6), IL6 (gene 3569); test: BSK_BT_xIL6: BioMAP Diversity Plus: BT Assay for Interleukin 6 (IL6) Biomarker Activity (AID 2284228); settings: primary human B cells with PBMC
# How it was run: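 Readout: secreted IL-6 via Luminex xMAP multiplex, 24 h post-dosing. System: primary human B cells co-cultured with PBMC. Signal change scored relative to DMSO vehicle, positive fitting direction.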
# [5] = read-out: Interleukin 17A (IL17A), IL17A (gene 3605); test: BSK_BT_xIL17A: BioMAP Diversity Plus: BT Assay for Interleukin 17A (IL17A) Biomarker Activity (AID 2284229); settings: primary human B cells with PBMC
# How it was run: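 Luminex xMAP readout of secreted IL-17A; human B cell + PBMC co-culture; 24 h post-dose; positive-direction fit vs DMSO negative control.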
# [6] = read-out: Tumor necrosis factor (Homo sapiens) (UniProt P01375); test: BSK_BT_xTNFa: BioMAP Diversity Plus: BT Assay for Tumor necrosis factor alpha (TNF-alpha) Biomarker Activity (AID 2284230); settings: primary human B cells with PBMC
# How it was run: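 Read-out: Luminex xMAP quantitation of secreted TNF-alpha from a B cell/PBMC co-culture 24 h after compound addition. Signal analysed relative to DMSO vehicle, positive fitting direction.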
# [7] = read-out: Vascular cell adhesion molecule 1 (VCAM1), VCAM1 (gene 7412); test: BSK_MyoF_VCAM1: BioMAP Diversity Plus: MyoF Assay for Vascular cell adhesion molecule 1 (VCAM1) Biomarker Activity (AID 2284231); settings: primary human lung fibroblasts
# How it was run: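 MyoF system, lung fibroblasts; 24 h post-dose; VCAM-1 by ELISA; gain-of-signal fit vs DMSO baseline.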
# [8] = read-out: Collagen I, COL1A1 (gene 1277); test: BSK_MyoF_CollagenI: BioMAP Diversity Plus: MyoF Assay for Collagen I Biomarker Activity (AID 2284238); settings: primary human lung fibroblasts
# How it was run: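 ELISA readout of Collagen I after 24 h chemical treatment of primary human lung fibroblast cultures; gain of signal scored relative to DMSO vehicle baseline.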
# [9] = read-out: Collagen III, COL3A1 (gene 1281); test: BSK_MyoF_CollagenIII: BioMAP Diversity Plus: MyoF Assay for Collagen III Biomarker Activity (AID 2284239); settings: primary human lung fibroblasts
# How it was run: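 Lung fibroblast culture; 24 h compound exposure; collagen III by ELISA; gain-of-signal fit vs DMSO baseline.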
# [10] = CCTE_Mundy_HCI_hNP1_Pro_ResponderAvgInten: CCTE's Proliferation Assay in human neuroprogenitor cells, Mundy Lab (AID 2284224; active = hit-call score of the fitted dose curve at least 0.9, where 1 is the maximum;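 note: human neural progenitor cells hNP1 derived from WA09 embryonic stem cells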)
# How it was run: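 Human neuroprogenitors (hNP1, WA09 lineage) receive test chemical after 40 to 44 hours of attachment. A four-hour BrdU pulse begins twenty hours later, followed by fixation and high content imaging; signal is referenced to DMSO controls.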
# [11] = CCTE_Mundy_HCI_Cortical_Synap_Neur_Matur_SynapseCount: CCTE's Synaptogenesis and Neurite Maturation Assay in rat cortical cells for Synapse Count, Mundy Lab (AID 2284218)
# How it was run: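 Read-out: synapse number per neuron, automated high-content imaging of fixed cells immunostained for MAP2 and synaptophysin plus Hoechst nuclei. Rat primary cortical cultures, AraC at DIV 5, chemical dosing DIV 7–12. Positive-direction fit relative to DMSO.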
# [12] = CCTE_Mundy_HCI_Cortical_Synap_Neur_Matur_NeuriteCount: CCTE's Synaptogenesis and Neurite Maturation Assay in rat cortical cells for Neurite Count, Mundy Lab (AID 2284222);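 note: exposure from day 7 to day 12 in vitro with readout at day 12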
# How it was run: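 Rat cortical neurons, 96-well; AraC DIV 5; chemical + media change DIV 7; end DIV 12. Fix PFA/Hoechst, anti-MAP2 + anti-synaptophysin IF. HCI neurite count vs DMSO baseline.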
# [13] = CCTE_Mundy_HCI_Cortical_Synap_Neur_Matur_CellBodySpotCount: CCTE's Synaptogenesis and Neurite Maturation Assay in rat cortical cells for Cell Body Spot Count, Mundy Lab (AID 2284223)
# How it was run: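 Read-out: cell body-associated synaptophysin puncta per neuron, imaged after MAP2, synaptophysin and Hoechst staining. Rat cortical cells, AraC DIV 5, chemical dosing DIV 7, fixation DIV 12. Activity fitted in positive direction relative to DMSO baseline.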
# [14] = UKN2_HCS_IMR90_cell_viability: Viability Assessment in the University of Konstanz (UKN) Leist Lab Neural Crest Cell Migration Assay in human induced IMR90 Pluripotent Stem Cells (UKN2) (AID 2284233);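 note: viability of neural crest cells differentiated from IMR90 iPSC measured by calcein-AM fluorescence imaging; cells exposed to compound for 24 h after a 24 h migration phase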
# How it was run: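 cMINC format, iPSC-derived neural crest (IMR90); 24 h migration (EGF/FGF, N2-S), then 24 h toxicant. Calcein-AM/H-33342 stain 30 min; fluorescence intensity by HCS; DMSO-normalised, bidirectional fitting.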
# [15] = CCTE_Mundy_HCI_Cortical_NOG_NeuronCount: CCTE's Neurite Outgrowth Assay in rat cortical cells for Neuron Count, Mundy Lab (AID 2284236; active = hit-call score of the fitted dose curve at least 0.9, where 1 is the maximum;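 note: neurons counted by imaging betaIII-tubulin and Hoechst stained cortical cells; cells exposed to compound for about 48 hours before fixation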)
# How it was run: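 Read-out: neuron number by high-content imaging of betaIII-tubulin (Alexa Fluor-488) and Hoechst-labelled rat primary cortical cells.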
# [16] = CCTE_Mundy_HCI_Cortical_NOG_BPCount: CCTE's Neurite Outgrowth Assay in rat cortical cells for Branch Point Count, Mundy Lab (AID 2284237)
# How it was run: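 Measured 50.33 h after dosing, this morphology endpoint uses rat primary cortical cultures labelled for betaIII-tubulin. Branch points are quantified by high-content imaging, with DMSO as negative control and baseline.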
# Sequence of Tumor necrosis factor (Homo sapiens) (P01375 whole entry, looked up): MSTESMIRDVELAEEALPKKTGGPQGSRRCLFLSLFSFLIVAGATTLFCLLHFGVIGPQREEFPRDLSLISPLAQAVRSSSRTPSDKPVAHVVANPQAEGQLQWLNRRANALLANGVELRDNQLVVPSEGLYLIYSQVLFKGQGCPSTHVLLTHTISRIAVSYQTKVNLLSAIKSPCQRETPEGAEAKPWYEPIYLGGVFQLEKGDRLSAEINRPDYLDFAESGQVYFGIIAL
structure (smiles),measurement,setting,value
Oc1ccc(Nc2ccccc2)cc1,AC50,[1],16.7 µM (active)
same,AC50,[2],13.4 µM (active)
same,AC50,[3],22.5 µM (active)
same,AC50,[4],20 µM (active)
same,AC50,[5],14.3 µM (active)
same,AC50,[6],30.1 µM (active)
same,outcome,[7],inactive
same,outcome,[8],inactive
same,AC50,[9],16.2 µM (active)
O=S(=O)(OCC(F)F)C(F)(F)F,outcome,[1],inactive
same,outcome,[2],inactive
same,outcome,[3],inactive
same,outcome,[4],inactive
same,outcome,[5],inactive
same,AC50,[6],1.01 µM (active)
same,outcome,[6],inactive
same,outcome,[7],inactive
same,outcome,[8],inactive
C=C(C)C(=O)OCC(F)(F)C(F)(F)C(F)(F)F,outcome,[10],inactive
same,outcome,[1],inactive
same,outcome,[4],inactive
same,outcome,[5],inactive
same,outcome,[6],inactive
same,outcome,[7],inactive
same,outcome,[8],inactive
same,outcome,[9],inactive
FC(F)(F)C(F)(F)C(F)(F)C(F)(F)C(F)(F)C(F)(F)C(F)(F)C(F)(F)CCS,outcome,[10],inactive
same,outcome,[1],inactive
same,outcome,[4],inactive
same,outcome,[5],inactive
same,outcome,[6],inactive
same,AC50,[7],6.22 µM (active)
same,outcome,[7],inactive
same,outcome,[8],inactive
same,outcome,[9],inactive
CCCCCCCOC(=O)c1ccccc1C(=O)OCCCCCCC,outcome,[1],inactive
same,AC50,[2],13.3 µM (active)
same,outcome,[3],inactive
same,outcome,[4],inactive
same,outcome,[5],inactive
same,outcome,[6],inactive
same,outcome,[7],inactive
same,outcome,[8],inactive
OCC(F)(F)C(F)(F)C(F)(F)C(F)(F)C(F)(F)C(F)F,outcome,[1],inactive
same,outcome,[2],inactive
same,outcome,[4],inactive
same,outcome,[5],inactive
same,outcome,[6],inactive
same,outcome,[7],inactive
same,outcome,[8],inactive
CCN(CC)c1ccc2c(C)cc(=O)oc2c1,outcome,[1],inactive
same,AC50,[2],28.3 µM (active)
same,outcome,[3],inactive
same,AC50,[4],10.9 µM (active)
same,outcome,[5],inactive
same,outcome,[6],inactive
same,outcome,[7],inactive
same,outcome,[8],inactive
same,outcome,[9],inactive
FC(F)(F)C(F)(F)C(F)(F)C(F)(F)C(F)(F)C(F)(F)C(F)(F)Br,outcome,[1],inactive
same,outcome,[2],inactive
same,outcome,[3],inactive
same,outcome,[4],inactive
same,outcome,[5],inactive
same,outcome,[6],inactive
same,outcome,[7],inactive
same,outcome,[8],inactive
CCc1ccc(C(c2ccc(CC)cc2)C(Cl)Cl)cc1,AC50,[1],31.1 µM (active)
same,AC50,[2],14.7 µM (active)
same,AC50,[3],31.7 µM (active)
same,AC50,[4],27.8 µM (active)
same,AC50,[5],28.8 µM (active)
same,AC50,[6],28.5 µM (active)
same,AC50,[7],14.1 µM (active)
same,AC50,[8],9.01 µM (active)
CC(CCl)OP(=O)(OC(C)CCl)OC(C)CCl (configuration not stated),outcome,[11],inactive
same,outcome,[12],inactive
same,outcome,[13],inactive
same,outcome,[10],inactive
same,outcome,[1],inactive
same,outcome,[2],inactive
same,outcome,[3],inactive
same,outcome,[4],inactive
same,outcome,[5],inactive
same,outcome,[6],inactive
same,outcome,[7],inactive
same,outcome,[14],inactive
same,outcome,[15],inactive
same,outcome,[16],inactive
same,outcome,[8],inactive
C=CC(=O)OCC(F)(F)C(F)(F)C(F)(F)C(F)(F)COC(=O)C=C,AC50,[1],11.3 µM (active) and 11.2 µM (active)
same,AC50,[2],10.5 µM (active) and 7.38 µM (active)
same,AC50,[4],12.3 µM (active) and 10.4 µM (active)
same,AC50,[5],7.14 µM (active) and 8.58 µM (active)
same,AC50,[6],9.76 µM (active) and 9.35 µM (active)
same,AC50,[7],9.29 µM (active) and 10.5 µM (active)
same,AC50,[8],14.4 µM (active) and 16.6 µM (active)
O=C(O)C(F)(F)C(F)(F)C(F)(F)F,outcome,[10],inactive
same,outcome,[1],inactive
same,outcome,[2],inactive
same,outcome,[3],inactive
same,outcome,[4],inactive
same,outcome,[5],inactive
same,outcome,[6],inactive
same,outcome,[7],inactive
same,outcome,[8],inactive
C=CC(=O)OCC(F)(F)C(F)(F)C(F)(F)C(F)(F)C(F)(F)C(F)(F)C(F)(F)F,AC50,[1],14 µM (active)
same,outcome,[1],inactive
same,outcome,[2],inactive
same,outcome,[4],inactive
same,outcome,[5],inactive
same,AC50,[6],44.7 µM (active)
same,outcome,[6],inactive
same,outcome,[7],inactive
same,outcome,[8],inactive
O=C(O)C(F)(F)C(F)(F)C(F)(F)C(F)(F)C(F)(F)C(F)(F)C(F)(F)C(F)(F)C(F)(F)C(F)F,AC50,[1],22.9 µM (active)
same,outcome,[1],inactive
same,outcome,[2],inactive
same,outcome,[4],inactive
same,outcome,[5],inactive
same,outcome,[6],inactive
same,AC50,[7],21.5 µM (active) and 23.5 µM (active)
same,AC50,[8],19 µM (active) and 16.1 µM (active)
same,AC50,[9],18.7 µM (active) and 16.4 µM (active)
O=C(O)C(F)(F)C(F)(F)C(F)(F)C(F)(F)C(F)(F)C(F)(F)C(F)(F)C(F)(F)Cl,AC50,[1],20.5 µM (active) and 22.2 µM (active)
same,outcome,[2],inactive
same,outcome,[4],inactive
same,outcome,[5],inactive
same,outcome,[6],inactive
same,AC50,[7],43.5 µM (active) and 23.5 µM (active)
same,AC50,[8],19.3 µM (active)
O=C(O)C(F)(F)C(F)(F)OC(F)(F)F,outcome,[10],inactive
same,outcome,[1],inactive
same,outcome,[3],inactive
same,outcome,[4],inactive
same,outcome,[5],inactive
same,outcome,[6],inactive
same,outcome,[7],inactive
same,outcome,[8],inactive
O=C(O)C(F)(F)C(F)(F)C(F)F,outcome,[1],inactive
same,outcome,[2],inactive
same,outcome,[3],inactive
same,outcome,[4],inactive
same,outcome,[5],inactive
same,outcome,[6],inactive
same,outcome,[7],inactive
same,outcome,[8],inactive
